# CYP2C19 inh = blocks human cytochrome P450 2C19; P33261; CYP2C19 Supersomes, luciferin-H EGE luminescence, 30 min; inhibition, % at 5 µM; 21% of 96,000 active;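 active means CYP2C19 inhibition above a set limit at 5 µM in the primary screen, cut at about 50% in these data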;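 further: plate controls were negative control wells for no effect and 2.5 mM tranylcypromine positive control for full effect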
# Target sequence (P33261 whole entry, looked up): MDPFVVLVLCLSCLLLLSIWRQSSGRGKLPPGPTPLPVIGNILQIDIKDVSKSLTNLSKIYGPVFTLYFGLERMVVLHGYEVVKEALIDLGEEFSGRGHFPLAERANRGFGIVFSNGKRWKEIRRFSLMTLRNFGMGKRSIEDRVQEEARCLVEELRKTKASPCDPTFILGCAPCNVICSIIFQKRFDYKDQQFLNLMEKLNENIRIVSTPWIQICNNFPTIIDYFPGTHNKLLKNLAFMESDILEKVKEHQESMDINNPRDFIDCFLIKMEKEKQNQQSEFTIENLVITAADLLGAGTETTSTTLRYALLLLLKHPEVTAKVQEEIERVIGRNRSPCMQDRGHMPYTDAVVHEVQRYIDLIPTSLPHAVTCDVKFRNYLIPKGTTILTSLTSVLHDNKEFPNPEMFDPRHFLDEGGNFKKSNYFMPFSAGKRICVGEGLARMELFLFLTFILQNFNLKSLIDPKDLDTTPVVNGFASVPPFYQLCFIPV
# CYP2C19 activ = activators of human cytochrome P450 2C19 | AID 1025 | 96,000 tested, under 10 active | activation factor at 5 µM | recombinant CYP2C19, luciferin-H EGE luminescence; hits give high values; 0 = fully inhibited enzyme, 1 = untreated enzyme | P33261;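 active means activation factor of at least 2 at 5 µM in the primary screen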;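 further: 0 = wells with 2.5 mM tranylcypromine and 1 = vehicle-only wells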
# CYP2C9 inhib = human CYP2C9 inhibition | P11712 | CYP2C9 Supersomes, luciferin-H conversion, luminescence | inhibition, % at 5 µM | 20% of 96,000 active | AID 777;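 active means blocking of liver enzyme CYP2C9 beyond about 50% at 5 µM, limit read from the data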
# CD11b adhes inh = blocks human CD11b/CD18 adhesion to fibrinogen. P05107+P11215. K562 CD11b/CD18 adhesion to fibrinogen, ATPlite luminescence; Mn2+ added to activate the integrin. inhibition, % at 10 µM. 0.54% of 93,000 active;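 active means primary inhibition of 50% or more at 10 µM, then 40% or more on retest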
# CD11b adhes enh = CD11b/CD18-fibrinogen binding enhancement; 0.07% of 93,000 active; AID 1499; K562 CD11b/CD18 adhesion to fibrinogen, ATPlite luminescence; P05107+P11215; activation, % at 10 µM;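 active means 10 µM primary screen giving 50% or more activity, confirmed by 40% or more on retest at that dose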
# CYP2C9 activ = activators of human CYP2C9 | recombinant CYP2C9, luciferin-H conversion, luminescence; hits give high values; factor 1 = untreated enzyme, 0 = blocked | activation factor at 5 µM | 1.4% of 96,000 active | AID 1024;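 active means activation factor of 2 or more for CYP2C9 at a 5 µM dose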;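 further: 0 = sulfaphenazole-blocked wells and 1 = vehicle-only wells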
# The depositor's hits bear a star; x = no result given. Compounds with a hit are over-represented: about 28% of the library has one in this group of screens.
SMILES,CYP2C19 inh,CYP2C19 activ,CYP2C9 inhib,CD11b adhes inh,CD11b adhes enh,CYP2C9 activ
Cc1c(C(N)=O)sc2ncn(CC(=O)N3CCC(C)CC3)c(=O)c12,16,0.8,77*,-12,-3,0.2
O=C(c1ccc(Br)o1)N1CCN(c2ccccc2F)CC1,92*,0.1,44,0,-2,0.6
CCCCCOc1ccc(C2C(C(C)=O)=C(C)Nc3ncnn32)cc1OC (stereo not drawn),15,0.8,54*,12,-2,0.5
COc1ccc(NC(=O)Cc2nc3ccccc3[nH]2)cc1,67*,0.3,26,-1,2,0.7
CCS(=O)(=O)NCCc1cc2ccc(C)cc2[nH]c1=O,-2,1,-13,x,x,1.1
CCCCCCn1c(NCC)nc2c1c(=O)[nH]c(=O)n2C,-2,1,-15,8,5,1.2
O=C(O)CCCc1nc2ccccc2s1,55*,0.4,4,0,6,1
COc1ccc(C(=O)N2CCN=C2c2ccccc2)cc1OC,47,0.5,0,-12,-3,1
O=C(NCc1ccco1)c1ccccc1NS(=O)(=O)c1cccs1,81*,0.2,72*,-12,3,0.3
CCOc1ccc(C2NC(=O)NC(C)=C2C(=O)OC)cc1C (stereo not drawn),43,0.6,29,0,-1,0.7
CCN1CCN(C(=O)c2cc3nc(-c4ccccc4)cc(C(F)(F)F)n3n2)CC1,14,0.9,3,-20,9,1
COCCNS(=O)(=O)c1ccc(OCC(=O)OC)c(Cl)c1,7,0.9,5,4,5,0.9
COc1ccc(C2C(=O)N(C3CCCCC3)CC(=O)N2Cc2ccco2)cc1 (stereo not drawn),20,0.8,14,-6,-2,0.9
Cc1cc2c(n1-c1ccc(Br)cc1)CC(C)(C)CC2=O,67*,0.3,3,-13,3,1
COc1cccc2sc(N(CCCN(C)C)C(=O)c3sc4ccccc4c3Cl)nc12,x,x,x,18,6,x
O=C(CSc1nnc(-c2ccc(S(=O)(=O)N3CCCC3)cc2)o1)NCc1ccco1,63*,0.4,77*,-9,-3,0.2
CCN1CCN(c2ncnc3c2sc(=S)n3-c2ccccc2)CC1,10,0.9,12,-2,-2,0.9
O=C(c1ccc(F)cc1)N1CCCCC(Sc2nnc3ccccn23)C1=O (stereo not drawn),-18,1.2,-21,-11,-3,1.2
O=C(CC12CC3CC(CC(C3)C1)C2)Nc1cccc2ncccc12,51*,0.5,27,2,0,0.7
Cc1ccc(SCC(=O)NCCSC(C)(C)C)cc1,34,0.7,38,2,0,0.6
O=C(CN1C(=O)NC2(CCCCCC2)C1=O)NCc1ccco1,7,0.9,6,0,2,0.9
CC(C)Nc1nnc(SCC(=O)Nc2ccc(F)cc2)s1,91*,0.1,70*,-2,-4,0.3
Oc1ccc(/C=N/NC2=NCCCCC2)cc1,9,0.9,2,-11,-3,1
O=C(CSc1ccc2ccccc2c1)Nc1ncccn1,x,x,x,7,3,x
CCCCN(CCCC)c1nc2ccccc2nc1NS(=O)(=O)c1ccc(NC(C)=O)cc1,48,0.5,64*,-8,1,0.4
SMILES,CYP2C19 inh,CYP2C19 activ,CYP2C9 inhib,CD11b adhes inh,CD11b adhes enh,CYP2C9 activ
CCOC(=O)C1CCN(c2c(NC3CCCCCCC3)c(=O)c2=O)CC1,8,0.9,13,13,-4,0.9
CCc1nnc(NC(=O)C2Cc3ccccc3C(=O)O2)s1 (stereo not drawn),4,1,49,-1,-3,0.5
CCN(CC)C(=O)c1cc2sc3ccccc3c2s1,27,0.7,-136,12,0,2.4*
CCOC(=O)C(NCc1ccccc1OC)(NC(=O)c1ccccc1)C(F)(F)F (stereo not drawn),48,0.5,63*,0,-5,0.4
CC(=O)N1CCc2cc(S(=O)(=O)CCC(=O)O)ccc21,0,1,8,-10,-4,0.9
COc1ccc(C2N(c3cc(Cl)ccc3OC)C(=O)C3CCCN32)cc1OC (stereo not drawn),49,0.5,-96,-4,-2,2*
CCOC(=O)c1c(C)c(C(=O)NCc2ccccn2)c(C)n1CC,30,0.7,10,-22,6,0.9
O=C(CCn1c(=O)sc2ccccc21)NCc1ccccc1,80*,0.2,-90,-10,10,1.9
